This note sets out measurements from PubChem BioAssay (NCI).

Structures are written as SMILES. The panel holds about 83,000 compounds, 20% with a hit somewhere; the sample as a whole holds those more often.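 In brief: 96-well plates, 48 h treatment, single concentration, percent growth endpoint.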 A number with no mark means an inactive call. Activity calls are given as the source filed them. Rule for the calls: active = growth percent below 10; inactive = the rest.

Test in all cases: NCI-60 one-dose screen, 48 h (100 = growth as untreated, 0 = no growth, -100 = all killed)
One assay relates to HCT-15 colon. Particulars: 10 µM unless noted.
The subject of the next assay is HT29 colon. Particulars: 10 µM unless noted.
A further assay concerns SNB-75 CNS. Particulars: 10 µM unless noted.
In another assay the test system is SNB-19 CNS. The settings on record: 10 µM unless noted.
In the next assay the test system is U251 CNS. Particulars: 10 µM unless noted.
The next assay relates to PC-3 prostate. Particulars: 10 µM unless noted.
A further assay deals with SK-MEL-5 melanoma. Particulars: 10 µM unless noted.
Another assay relates to UACC-62 melanoma. Particulars: 10 µM unless noted.
In a further assay the test system is LOX IMVI melanoma. Particulars: 10 µM unless noted.
The next assay concerns SK-MEL-28 melanoma. Particulars: 10 µM unless noted.
The subject of another assay is SK-MEL-2 melanoma. The settings on record: 10 µM unless noted.
For a further assay, the system named is SN12C renal. The settings on record: 10 µM unless noted.
The next assay concerns UO-31 renal. The settings on record: 10 µM unless noted.
In a further assay the test system is TK-10 renal. The settings on record: 10 µM unless noted.
A further assay deals with ACHN renal. Particulars: 10 µM unless noted.
Another assay deals with A498 renal. Particulars: 10 µM.
Another assay deals with CCRF-CEM leukemia. Particulars: 10 µM unless noted.
In a further assay the test system is CAKI-1 renal. Particulars: 10 µM unless noted.
The subject of a further assay is HL-60(TB) leukemia. Particulars: 10 µM unless noted.
The test system of another assay is EKVX NSCLC. Particulars: 10 µM unless noted.

Take `CC(=O)O[C@H]1CC[C@]2(C)[C@H]3CC[C@]4(C)[C@@H](OC(C)=O)CC[C@H]4[C@@H]3[C@@H](C)[C@]2(O)C1`: the growth in the assay on HCT-15 colon is 108%; in the assay with HT29 colon, 106%; with SNB-75 CNS it was 92.5%; in the assay with SNB-19 CNS, 111%; in the assay with U251 CNS, 111%; with PC-3 prostate it was 89.6%. In addition, the growth with SK-MEL-5 melanoma is 106%; in the assay with UACC-62 melanoma, 98.4%; with LOX IMVI melanoma, 96.8%; with SK-MEL-28 melanoma, 117%; with SK-MEL-2 melanoma, 99.1%; in the assay on SN12C renal, 101%. The growth with UO-31 renal is 88.7%; in the assay with TK-10 renal it was 112%; in the assay on ACHN renal, 112%; with A498 renal, 105%; in the assay with CCRF-CEM leukemia, 93.1%.
Take `Cc1c(O)c(CN(CCCl)CCCl)cc(CN(CCCl)CCCl)c1O`: the growth with HCT-15 colon is 82.7%; in the assay with HT29 colon, 70.8%; in the assay with SNB-75 CNS, 78.9%; in the assay with SNB-19 CNS it was 99.7%; with U251 CNS, 81.6%; with PC-3 prostate it was 65.8%. Moreover, the growth is 91.7% with SK-MEL-5 melanoma; 89.1% in the assay with UACC-62 melanoma; 77.4% in the assay with LOX IMVI melanoma; 102% in the assay with SK-MEL-28 melanoma; 110% in the assay with SK-MEL-2 melanoma; 72.9% in the assay on SN12C renal. Also, the growth with UO-31 renal is 70.3%; in the assay on ACHN renal it was 42.5%; in the assay on CAKI-1 renal, 17.6%; in the assay with A498 renal it was 92.4%; in the assay on HL-60(TB) leukemia it was 47.1%; in the assay on CCRF-CEM leukemia, 41.8%.
`CC1CN1CCCCN1CC1C` (stereo unspecified): the growth in the assay on HCT-15 colon was 103%; in the assay with HT29 colon it was 87%; in the assay with SNB-75 CNS, 81.1%; in the assay on SNB-19 CNS it was 109%; in the assay on U251 CNS, 104%; with PC-3 prostate, 95%. In addition, the growth is 107% with SK-MEL-5 melanoma; 113% in the assay with UACC-62 melanoma; 101% with LOX IMVI melanoma; 100% with SK-MEL-28 melanoma; 80.6% in the assay with SK-MEL-2 melanoma; 109% with SN12C renal. Besides, the growth with UO-31 renal is 98.4%; with TK-10 renal, 88.8%; in the assay on ACHN renal it was 107%; in the assay on CAKI-1 renal, 102%; in the assay on A498 renal, 107%; with HL-60(TB) leukemia, 77.4%.
Consider `COc1ccc(-n2c(C)nc3cc(OC)c(OC)cc3c2=O)cc1OC`, for which the growth in the assay on HCT-15 colon was 111%; with HT29 colon, 106%; with SNB-75 CNS it was 92.2%; with SNB-19 CNS, 102%; in the assay with U251 CNS it was 94.4%; with PC-3 prostate, 101%. The growth in the assay on SK-MEL-5 melanoma was 104%; in the assay with UACC-62 melanoma, 104%; with LOX IMVI melanoma, 101%; with SK-MEL-28 melanoma, 109%; in the assay on EKVX NSCLC, 108%; in the assay on SN12C renal, 105%. Besides, the growth in the assay with UO-31 renal is 94.4%; with TK-10 renal, 102%; in the assay with ACHN renal, 109%; in the assay on CAKI-1 renal, 97.3%; with A498 renal, 95.8%; with HL-60(TB) leukemia it was 100%. Besides, in the assay on CCRF-CEM leukemia, the growth is 98.1%.
As to `C=C1C(=O)O[C@H]2[C@H]1CC/C(COC(=O)C(=O)c1cn(Cc3ccccc3)c3ccccc13)=C\CC[C@@]1(C)O[C@@H]21`, the growth with HCT-15 colon was -45.6% (active); with HT29 colon, -40.2% (active); with SNB-75 CNS, -75.2% (active); in the assay with SNB-19 CNS, 3.39% (active); with U251 CNS it was -88.7% (active); in the assay with PC-3 prostate, -57.9% (active). In addition, the growth is -96.6% (active) with SK-MEL-5 melanoma; -87.4% (active) in the assay with UACC-62 melanoma; -93.3% (active) with LOX IMVI melanoma; -47.1% (active) in the assay on SK-MEL-28 melanoma; -40.7% (active) in the assay with EKVX NSCLC; -70.3% (active) in the assay with SN12C renal. Moreover, the growth is -91.3% (active) with UO-31 renal; -62.2% (active) in the assay on TK-10 renal; -61.5% (active) in the assay on ACHN renal; -34.6% (active) in the assay with CAKI-1 renal; 52.4% in the assay with A498 renal; -26.6% (active) in the assay on HL-60(TB) leukemia. Moreover, the growth in the assay with CCRF-CEM leukemia was -30.6% (active).
For the compound `NC(N)=N/N=C\c1c[nH]c2ccc(Br)cc12`, the growth in the assay with HCT-15 colon is 105%; in the assay with HT29 colon, 92.3%; with SNB-75 CNS it was 72.6%; in the assay on SNB-19 CNS it was 67.1%; in the assay with U251 CNS it was 32.9%; with PC-3 prostate, 72.2%. The growth was 67.6% with SK-MEL-5 melanoma; 101% in the assay with UACC-62 melanoma; 93.7% with LOX IMVI melanoma; 100% in the assay on SK-MEL-28 melanoma; 93.8% in the assay on EKVX NSCLC; 68.5% in the assay on SN12C renal. The growth was 86.1% in the assay with UO-31 renal; 116% in the assay with TK-10 renal; 95.4% with ACHN renal; 101% in the assay with CAKI-1 renal; 89.7% in the assay with A498 renal; 93.5% with HL-60(TB) leukemia. The growth in the assay on CCRF-CEM leukemia is 78.6%.
Consider `CCC1(C(C)C)C(=O)NC(=S)NC1=O`, for which the growth in the assay on HCT-15 colon is 97.6%; in the assay with HT29 colon, 112%; with SNB-75 CNS, 95.5%; with SNB-19 CNS, 108%; with U251 CNS, 95.9%; in the assay on PC-3 prostate, 95.6%. The growth was 98.8% in the assay on SK-MEL-5 melanoma; 103% with UACC-62 melanoma; 102% with LOX IMVI melanoma; 109% with SK-MEL-28 melanoma; 117% in the assay with SK-MEL-2 melanoma; 103% in the assay with SN12C renal. Also, the growth with UO-31 renal is 97.4%; in the assay with TK-10 renal, 107%; in the assay with CAKI-1 renal, 99.8%; in the assay on A498 renal, 92.8%; in the assay on HL-60(TB) leukemia, 102%; in the assay with CCRF-CEM leukemia, 97.3%.
For `COc1cc2c(cc1OCc1ccccc1)C(CC(C)C)=[N+](C)CC2`, the growth is 99.4% in the assay on HCT-15 colon; 63.3% in the assay on HT29 colon; 64.9% with SNB-75 CNS; 69% in the assay on SNB-19 CNS; 49.1% in the assay on U251 CNS; 62.8% in the assay on PC-3 prostate. Further, the growth is 75.9% with SK-MEL-5 melanoma; 81.9% with UACC-62 melanoma; 91.1% with LOX IMVI melanoma; 95.1% in the assay with SK-MEL-28 melanoma; 82.1% in the assay on SK-MEL-2 melanoma; 68.6% in the assay with EKVX NSCLC. Further, the growth with UO-31 renal was 87.9%; in the assay with ACHN renal, 99.2%; with CAKI-1 renal it was 96.2%; in the assay on A498 renal, 95.9%; in the assay with HL-60(TB) leukemia, 73%; in the assay on CCRF-CEM leukemia, 73.1%.
